# EWS-Fli block = blocks EWS/Fli oncoprotein-driven transcription; inhibition, % at 12.6 µM; 350,000 compounds, 0.67% hits; A673 NR0B1-luciferase reporter, viability-normalised;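 active = mean inhibition of at least 50% after viability correction, with every replicate also passing that limit; inconclusive = mean reaches 50% but only one of two replicates passes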;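 note: firefly luciferase signal divided by Alamar Blue viability fluorescence both relative to DMSO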
# Shn3 3UTR inh = inhibitors of Schnurri-3 3'UTR reporter in osteoblasts | Clone20 osteoblast Shn3 3'UTR firefly luciferase, 24 h | inhibition, % at 12.5 µM | 360,000 compounds, 0.52% hits;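 active = mean inhibition of at least 75% with every replicate also reaching 75%; inconclusive = mean inhibition at least 75% but some replicate below; inactive = mean inhibition below 75%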;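 note: 0% = median of neutral control wells and 100% = pilot-screen positive control compound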
# MITF TRPM1 inh = inhibitors of MITF-driven TRPM1 promoter in melanoma cells | SK-MEL-5 TRPM1 promoter luciferase, 24 h | inhibition, % at 12.5 µM | 330,000 compounds, 0.83% hits | AID 488899;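 active = mean inhibition across replicates of 60% or more, whatever share of single replicates reaches that level; inconclusive = some that reach 60%, reason not given; inactive = mean inhibition across replicates below 60%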
# PAX8 inh HTS = PAX8 transcriptional activity inhibition | RMG-I TPO-luciferase reporter, SteadyGlo, 24 h | inhibition, % at 12.6 µM | 360,000 compounds, 1.2% hits | AID 652154;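 active = mean replicate inhibition at least 60% with every replicate also reaching 60%; inconclusive = only one of the two criteria is met; inactive = mean below 60% and not all replicates reaching 60%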;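 note: luciferase light reporting Pax8 driven TPO promoter activity; plate controls were median of neutral control wells for no effect and mitoxantrone controls for full effect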
# LMP1 NFkB inh = Epstein-Barr LMP1 NF-kappaB reporter inhibition | LMP1-induced NF-kappaB luciferase reporter cells, luminescence | 350,000 compounds, 0.69% hits | inhibition, % at 12.5 µM; in the data active = inhibition above about 41%; inconclusive = no clear call, values can overlap the other calls;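 note: 0% = neutral control wells and 100% = reference inhibitor control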
# LGR2 antag = blocks bursicon-induced cAMP signaling via Drosophila LGR2. HEK293 LGR2, CRE-luciferase, bursicon-stimulated, 4 h. inhibition, % at 9.99 µM. 380,000 compounds, 0.35% hits. AID 720647;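 active = drop in luminescence signal, shown as inhibition above about 50% in the replicate tests, limit read from the data, passing the limit was not always enough; inconclusive = probably only some replicates passing the limit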;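 note: agonist challenge used bursicon conditioned medium at about half maximal strength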
# Active calls of the source: *; u = inconclusive; x = no result given. Compounds with a hit are over-represented: about 2.2% of the library has one in this group of screens.
SMILES,EWS-Fli block,Shn3 3UTR inh,MITF TRPM1 inh,PAX8 inh HTS,LMP1 NFkB inh,LGR2 antag
O=C(NC1CCCCC1)N[C@H]1CC[C@@H](CCNS(=O)(=O)c2ccccc2)O[C@H]1CO,-2,x,x,2,x,5
CCOC(=O)Cn1c(S(=O)(=O)Cc2ccccc2Cl)nc(-c2ccccc2)c1-c1ccccc1,-13,88*,-1,x,-13,7
CC(C)NC(=O)N(C)C[C@H]1Oc2c(NC(=O)C3CCOCC3)cccc2C(=O)N([C@@H](C)CO)C[C@@H]1C,-2,x,x,-6,x,-23
O=C(C1CCOCC1)N1C[C@@H]2[C@H](c3ccccc31)[C@H](CO)N2Cc1ccccc1,5,x,x,-5,x,-16
CC[C@@H](C)[C@H](CN[C@H](CNC)C(C)C)NC[C@@H](C)c1ccc(CC(C)C)cc1,47,67,100*,43,-11,-6
C[C@@H]1CN([C@@H](C)CO)C(=O)c2cc(NS(=O)(=O)c3ccc(F)cc3)ccc2O[C@@H](C)CCCCO[C@H]1CN(C)Cc1ccc(C(F)(F)F)cc1,27,x,x,97*,x,-11
CCC(=O)N1[C@H](CO)[C@@H](c2ccccc2)C12CN(Cc1nccs1)C2,6,x,x,-9,x,7
OC(CNCC(c1ccc(Cl)cc1Cl)c1c[nH]c2ccccc12)c1ccccc1 (configuration not stated),48,36,100*,93*,-37,102*
COc1cc(N=C2C(=O)N3c4c(cccc42)C(C)=CC3(C)C)cc(OC)c1,x,12,-1,6,-6,10
Cc1ccc(S(=O)(=O)N[C@H]2CC[C@@H](CC(=O)NC3CCCCC3)O[C@@H]2CO)cc1,-1,x,x,-3,x,-5
CNC(=O)C[C@@H]1CC[C@H]2[C@H](COc3ccc(NC(=O)c4ccc(F)c(F)c4)cc3C(=O)N2C)O1,-6,x,x,-14,x,3
c1ccn2cc(-c3ccc4c(c3)OCCO4)nc2c1,54*,-3,34,56,57*,91*
CN1c2ccc(-c3ccccc3F)cc2[C@H]2[C@H](CCN2C(=O)CN2CCOCC2)[C@@H]1CO,-45,x,x,-85,x,-29
C[C@H](O)C#Cc1ccc2c(c1)O[C@H](CN(C)Cc1ccc(-c3ccccc3)cc1)[C@@H](C)CN([C@H](C)CO)S2(=O)=O,49,x,x,80*,x,1
CCCC(=O)N1CC2(CCN(C(=O)Nc3cccc(F)c3)CC2)c2c(n(C)c3cc(OC)ccc23)[C@@H]1CO,-9,x,x,x,x,13
O=C(Nc1nc2c(F)cc(F)cc2s1)c1ccccn1,53*,88*,65*,6,44*,60*
Cc1ccc(S(=O)(=O)N2CCCCC2)cc1NC(=O)Cn1ccc(C(F)(F)F)n1,9,15,12,8,2,6
O=C(Cn1c2[n+](c3ccc(C(F)(F)F)cc31)CCCCC2)Nc1ccc(Br)cc1,x,-11,12,x,-5,x
C[C@@H]1CCCCO[C@H](CN(C)C(=O)NC2CCCCC2)[C@H](C)CN([C@H](C)CO)C(=O)c2cc(NC(=O)Cc3ccccc3)ccc2O1,x,x,x,x,x,7
CO[C@@H]1CN(C)C(=O)c2ccc(NC(=O)NC3CCCCC3)cc2OC[C@@H](C)N(CCc2ccccc2)C[C@H]1C,7,x,x,66*,x,25
COc1cccc(CNc2nc(NCC3CC3)nc3ccsc23)c1,-3,86*,x,-18,x,1
O=C(N/N=C/c1ccccc1Cl)c1n[nH]c2c1CCCC2,14,54,67*,77*,19,71*
COc1ccccc1NS(=O)(=O)c1cc(NC(=O)c2ccc(Cl)nc2)ccc1Cl,x,87*,64*,44,33,38
Cc1ccc(S(=O)(=O)N(C)C[C@H]2Oc3cc(C#Cc4ccncc4)ccc3S(=O)(=O)N([C@H](C)CO)C[C@H]2C)cc1,-17,x,x,89*,x,-5
Cc1noc(C)c1NC(=O)N(C)C[C@H]1Oc2ccc(NC(=O)Cc3cn(C)c4ccccc34)cc2C(=O)N([C@@H](C)CO)C[C@@H]1C,-5,x,x,x,x,-7
SMILES,EWS-Fli block,Shn3 3UTR inh,MITF TRPM1 inh,PAX8 inh HTS,LMP1 NFkB inh,LGR2 antag
O=C(Cn1nc(CNc2ccc(Br)cc2)[n+]2c1CCCCC2)c1ccc([N+](=O)[O-])cc1,12,-6,1,71*,1,x
COc1ccccc1S(=O)(=O)N[C@H]1CC[C@H](CCNC(=O)C2CCC2)O[C@H]1CO,-7,x,x,-12,x,3
COc1ccc2c3c(n(C)c2c1)[C@H](CO)N(C(=O)C1CC1)CC31CCN(C)CC1,5,x,x,x,x,-14
COCCn1c(SCC(=O)NCc2ccco2)nnc1-c1c[nH]c2ccccc12,2,-10,-3,3,73*,-11
COc1ccc(S(=O)(=O)Nc2ccc3c(c2)CC(=O)N([C@@H](C)CO)C[C@@H](C)[C@@H](CN(C)Cc2ccc(C(F)(F)F)cc2)O3)cc1,9,x,x,19,x,15
CC(C)(C)NC(=O)/C(=C/c1ccco1)c1ccccc1,x,10,11,x,2,x
COC(=O)[C@]12CCCCC=C1N(Cc1ccco1)C(=O)[C@H](CC(=O)N1CCN(C(=O)c3ccco3)CC1)C2,-4,x,x,85*,x,-3
Clc1ccc2c(N/N=C/c3ccccc3Br)ccnc2c1,10,21,83*,20,-28,19
CCCCc1c(-c2ccccc2OC)ncn1Cc1ccc(-c2ccccc2)cc1,10,x,x,23,x,41
C/C(=N\NC(=O)c1cc(-c2cccs2)nc2ccccc12)c1ccccn1,-3,94*,88*,79*,72*,x
COc1ccc(C(=O)Nc2ccc3c(c2)OC[C@@H](C)NC[C@H](C)[C@@H](OC)CN(C)C3=O)cc1,-5,x,x,x,x,1
CN(C)CCCN1c2ccccc2Sc2ccc3ccccc3c21,4,-5,0,0,4,14
COc1ccc(C(C(=O)NC2CCCCC2)N(C(=O)CCl)c2ccc(OC)cc2)cc1 (configuration not stated),x,92*,82*,x,u,x
CCOc1ccc(CN2C(=O)c3ccccc3C2=O)cc1C(=O)Nc1nnc(SCC)s1,7,-10,-2,-5,10,2
C[C@H](CO)N1C[C@H](C)[C@@H](CN(C)Cc2ccc(-c3ccccc3)cc2)Oc2ccc(NC(=O)Cc3ccccc3)cc2CC1=O,21,x,x,94*,x,20
O=C1C(C2=C(O)c3ccccc3C2=O)=Nc2ccccc21,x,2,66*,x,28,x
CN1CCN(C(=O)C[C@@H]2C[C@H]3c4cc(NC(=O)Nc5ccccc5F)ccc4O[C@H]3[C@H](CO)O2)CC1,-5,x,x,-2,x,-3

# Screening results: PubChem, Broad Institute
